TbREL1 primary: TbREL1 inhibition, primary screen; TbREL1 RNA ligation, FRET fluorescence; P86926; inhibition, % at 9.66 µM; 89,000 tested, 0.49% active;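 active = inhibition above the mean inhibition across all screened compounds plus 3 SD, cut at about 11% in these data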
Target sequence (P86926 whole entry, looked up): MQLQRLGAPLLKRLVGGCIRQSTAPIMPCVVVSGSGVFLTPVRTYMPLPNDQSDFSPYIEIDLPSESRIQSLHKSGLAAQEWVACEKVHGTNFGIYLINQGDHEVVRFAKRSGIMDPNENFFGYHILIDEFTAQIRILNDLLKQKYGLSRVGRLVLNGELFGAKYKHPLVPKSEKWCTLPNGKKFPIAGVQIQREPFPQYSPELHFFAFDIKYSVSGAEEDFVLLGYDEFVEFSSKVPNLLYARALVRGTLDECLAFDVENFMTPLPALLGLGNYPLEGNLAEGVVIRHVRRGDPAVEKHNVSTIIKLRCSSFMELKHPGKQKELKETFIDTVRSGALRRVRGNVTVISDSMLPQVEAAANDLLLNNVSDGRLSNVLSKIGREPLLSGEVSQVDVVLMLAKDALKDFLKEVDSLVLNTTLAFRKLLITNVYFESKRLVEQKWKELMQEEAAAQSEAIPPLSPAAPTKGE
TbREL1 confirm: TbREL1 inhibition, confirmation. TbREL1 RNA ligation, FRET fluorescence. AID 1117282. 390 tested, 37% active. shares compounds with TbREL1 primary. inhibition, % at 9.66 µM;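 active = mean inhibition across replicates above a set limit taken from the earlier primary screen, cut at about 11% in these data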
Each line names hits and unclear results; the compound was inactive in the other large screens (follow-up assays come after a bar, where shown). Shown is part of a subset that was picked to be rich in hits.

O=C(NCc1cc(C(F)(F)F)ccc1Cl)c1cccc2c1C(=O)c1ccc(N3CCOCC3)cc1S2(=O)=O	none
O=C(/C=C\c1ccccc1[N+](=O)[O-])Nc1ccccc1	TbREL1 primary 12.1 | TbREL1 confirm inactive
C=CCc1ccc(OCCCNCc2ccccc2)c(OC)c1	TbREL1 primary 11.8 | TbREL1 confirm inactive
Cc1ccc(/C=N\NC(=O)CN2CCN(S(=O)(=O)c3ccc(Br)cc3)CC2)s1	none
O=C(C1CCN(S(=O)(=O)c2ccc3[nH]c(=O)oc3c2)CC1)N1CCCC1	none
C#CCCC(=O)Nc1sc2c(c1-c1nc3ccccc3s1)CCN(C(C)C)C2	none
O=C(NNc1cc(N2CCCC2)nc(N2CCCC2)n1)c1ccc([N+](=O)[O-])cc1	none
COc1cccc(CNc2nc(NCc3ccccc3)nc3ccsc23)c1	TbREL1 primary 12.8 | TbREL1 confirm 13.5
CCOC(=O)N1CCN(C(=O)C[C@H]2C[C@@]3(C(=O)OC)C(=C[C@H](C(C)C)O[C@@H]3C3CC3)N(Cc3cccc4ccccc34)C2=O)CC1	none
CC(C)CC(O)(CC(C)C)c1cn(C(=O)N(c2ccccc2)c2ccccc2)nn1	none
COc1ccc(C=Nn2c(-c3ccc(F)cc3)n[nH]c2=S)cc1OCc1ccccc1	none
O=C(CSc1nnc(-c2cccc(Cl)c2)n1Cc1ccco1)c1ccc(F)cc1	none
Cc1ccc(-n2c(SCC(=O)Nc3ccccc3-c3ccccc3)nnc2-c2cnccn2)cc1	none
Cc1ccccc1CNC(=O)C1C2C=CC3(CN(Cc4ccccc4)C(=O)C13)O2 (centres undefined)	none
COCCCNC(=O)C1CCN(S(=O)(=O)c2ccc3[nH]c(=O)oc3c2)CC1	TbREL1 primary 18.8 | TbREL1 confirm 23.6
CCC(C)[C@H]1CN=C(N)N1CCc1cccc2ccccc12 (some centres undefined)	TbREL1 primary 12.5 | TbREL1 confirm inactive
c1ccc(OCCNc2nc(NCC3CC3)nc3cc(-c4ccccc4)sc23)cc1	none
O=C1NC[C@@H](Cc2ccc(O)cc2)N(CCc2cccc3ccccc23)C1=O	none
COC(=O)C1=C(C)N(Cc2ccc(F)cc2)C(=S)NC1c1cccc(OC)c1 (centres undefined)	none
c1cnc(SCC2CCCCC2)c(-c2nc3ccccc3[nH]2)c1	none
CNc1nc(N)c([N+](=O)[O-])c(Nc2cccc(Br)c2)n1	none
CC(C)(C)OC(=O)N1CCC2CCN(S(C)(=O)=O)CC21 (centres undefined)	none
COc1ccccc1C(=O)NCC(=O)NNC(=O)c1cccs1	none
Cc1ccccc1NC(=O)OC1CC2CC1[C@H]1CCCCN1[C@H]2Cc1ccccc1 (some centres undefined)	none
O=C(N/N=C/c1sc(N2CCOCC2)nc1-c1ccccc1)c1ccccc1O	none
CCC(C)NC(=O)CNS(=O)(=O)c1ccc(C)cc1 (centres undefined)	none
O=C(CN1CCOCC1)Nc1ccc2c(c1)OC(F)(F)O2	none
CC(=O)N1CCN(c2nc(-c3ccco3)c3c(c2C#N)CC(C)(C)SC3)CC1	none
O=C(CN1CCN(c2ccc(O)cc2)CC1)Nc1ccc2c(c1)OCCO2	none
C[C@@H]1CCCN1c1cccc2c1S(=O)(=O)N1CC[C@H](C1)O2	none
Cc1ccc(C[n+]2cc(-c3ccc(Cl)cc3)n3c2CCC3)cc1	none
C[C@@H]1CCN(C2CC2)S(=O)(=O)c2c(cccc2N2CC[C@H](O)C2)O1	none
COC(=O)C1=C(C)N(Cc2ccccc2C(F)(F)F)C(=NCc2ccc(C(F)(F)F)cc2)NC1c1ccc(C(F)(F)F)cc1 (centres undefined)	TbREL1 primary 25.2 | TbREL1 confirm 23.2
O=c1c([N+](=O)[O-])c(Cl)c2ccccc2n1Cc1ccccc1	TbREL1 primary 17.4 | TbREL1 confirm inactive
COCCNc1nc(NCc2cccs2)nc2ccsc12	none
c1ccc(CNc2nc(NCCc3ccncc3)c3sccc3n2)cc1	none
COC(=O)C[C@@H]1CC[C@H]2[C@H](COc3ccc(NC(=O)Nc4ccc(Cl)cc4)cc3C(=O)N2C)O1	none
O=C(CSc1nc2ccccc2nc1N1CCOCC1)NCc1ccc(Cl)cc1Cl	none
Cc1cc2cc3c(cc2n2c(SCC(=O)Nc4nc(-c5ccccc5)cs4)nnc12)OCO3	none
COc1ccccc1C(CC(=O)c1ccccc1)C(=O)c1ccccc1 (centres undefined)	TbREL1 primary 11.1 | TbREL1 confirm inactive
O=C(CN1CCOCC1)Nc1ccc2c(c1)OCCO2	TbREL1 primary 11.7 | TbREL1 confirm inactive
COC(=O)C1=C(C)N(Cc2ccc(Br)cc2)C(=S)NC1c1ccc(F)cc1 (centres undefined)	none
COc1ccc(C(=O)c2[nH]c(N)c(C(=O)c3ccccc3)c2-c2ccc(OC)c(OC)c2)cc1	none
C[C@H]1[C@@H](OC(=O)NCc2ccc(C(F)(F)F)cc2)CC[C@@]23CCCN2C(=O)CCC[C@@H]13	none
